Cruzain Triton: inhibitors of Trypanosoma cruzi cruzain with detergent. Potency, µM, hits mostly inhibitors. purified cruzain, Z-FR-AMC fluorescence, 0.01% Triton. 200,000 tested, 0.43% active. AID 1478; also: nearly all actives have a fitted effect of over 40% in size
Target sequence (P25779 123-467 limits assumed): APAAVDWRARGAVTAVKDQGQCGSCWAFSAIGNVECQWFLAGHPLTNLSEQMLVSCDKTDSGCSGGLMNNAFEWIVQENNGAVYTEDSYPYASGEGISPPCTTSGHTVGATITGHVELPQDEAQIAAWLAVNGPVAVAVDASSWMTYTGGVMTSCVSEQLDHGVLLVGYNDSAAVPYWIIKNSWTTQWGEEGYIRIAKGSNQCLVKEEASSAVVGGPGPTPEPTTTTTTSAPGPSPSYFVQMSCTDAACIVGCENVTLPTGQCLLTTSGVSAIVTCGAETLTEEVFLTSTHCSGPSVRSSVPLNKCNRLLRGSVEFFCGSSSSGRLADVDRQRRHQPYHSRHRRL
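Z-FR-AMC hydrolysis (2 uM substrate) by cruzain (1.5 nM) monitored kinetically at ex 360/em 450 nm after 15 min room-temperature compound exposure; 0.01% Triton X-100, pH 5.5, 5 mM DTT.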
Cruzain noTriton: blocks cruzain activity in detergent-free assay. P25779. purified cruzain, Z-FR-AMC fluorescence, no detergent. Potency, µM, hits mostly inhibitors. 200,000 tested, 2.3% active; also: nearly all actives have a fitted effect of over 40% in size
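Purified cruzain at 1.5 nM, pre-incubated 15 min with compound at room temperature in 100 mM sodium acetate pH 5.5, 5 mM DTT, 0.00005% Triton X-100. Reaction started with 2 uM Z-FR-AMC; AMC fluorescence increase over 60 s gives rate.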
Each line names hits and unclear results; the compound was inactive in the other large screens. This is a sample that favours compounds with a hit; in the whole collection about 2.5% have one here. Calls follow the shape of the dose curve; as a rule, active = well fitted curve in the direction sought with a large enough effect; inconclusive = small, poorly fitted or top-dose-only effect, or another doubt; inactive = no such curve, though single readings can be large; an effect the other way counts as inactive or inconclusive.

COc1cc(/C=N/Nc2ccc(Cl)cc2)ccc1OC(=O)c1cccs1	Cruzain noTriton 7.9µM
CCCCc1ccc(C2C(C#N)=C(N)SC(N)=C2C#N)s1	Cruzain Triton inconclusive, Cruzain noTriton 32µM
CCOc1ccc(-c2nnc(SCC(=O)Nc3ccc(C)cc3C)o2)cc1	none
Brc1ccc(C2Nc3cccc4cccc(c34)N2)o1	Cruzain noTriton 7.94µM
COc1ccccc1-c1c(C)nn2c(N3CCN(c4cccc(Cl)c4)CC3)cc(C)nc12	none
CC(=O)c1ccc(N2CCN(C(=O)C3CCN(S(=O)(=O)c4cccc5nonc45)CC3)CC2)cc1	none
COc1ccc(/C=C2\CCCC3C2=NN(C(=O)CSc2ncn[nH]2)C3c2ccc(OC)cc2)cc1 (centres undefined)	Cruzain noTriton inconclusive
O=C(N=Nc1c(O)n(Cc2ccccc2)c2ccccc12)c1cc2ccccc2cc1O	Cruzain noTriton 7.9µM
Cc1ccc(/C=C/c2onc(C)c2S(=O)(=O)N2CCC(C(=O)Nc3cccc(C#N)c3)CC2)cc1	none
Cc1ccc(NC(=O)Cn2c(O)c(N=NC(=O)c3cc4ccccc4cc3O)c3ccccc32)cc1	Cruzain noTriton 10µM
Cc1ccc(-c2nonc2NC(=O)c2ccco2)cc1C	none
COc1ccccc1N1CCN(C(=O)c2cnn(-c3ccc(C)c(C)c3)c2C2CCN(C(=O)OC(C)(C)C)CC2)CC1	Cruzain noTriton inconclusive
Cc1cccc2cc(C#N)c(SCC(=O)N3CC(=O)Nc4ccccc43)nc12	Cruzain noTriton 25µM
Cc1cccc(OC(=O)CSc2nnc(CNC(=O)c3ccccc3)o2)c1C	none
O=C(CNC(=O)c1ccc(Br)cc1)NCCc1nc2ccccc2[nH]1	none
O=S(=O)(c1ccccc1)N1CCC2(CCCN(c3ccccc3)C2)CC1	none
Cn1c(=O)c2c(nc(N/N=C/c3ccc(OC(=O)c4ccco4)cc3)n2Cc2ccc(F)cc2)n(C)c1=O	Cruzain noTriton inconclusive
COc1cc(Cl)cc2c1Sc1ccccc1/C2=C/CCN(C)C	none
CCCCCC(=O)NCC(C)NC(=O)CCCCC (centres undefined)	none
COc1ccc(/C=N\NC(=O)COc2ccc(C(C)(C)C)cc2)cc1Cn1nc(C)cc1C	Cruzain noTriton 25µM
CCOC(=O)C(CC)n1nc(C)c2c(C)n(-c3ccc(C)cc3)nc2c1=O (centres undefined)	none
Nc1nc(-c2ccco2)c(-c2ccco2)s1	none
Nc1nc2ccccc2nc1N	Cruzain noTriton 20µM
COc1ccccc1C(=O)Nc1sc2c(c1C(=O)NCc1ccco1)CCCC2	Cruzain noTriton 7.9µM
CCSc1nnc(NC(=O)CN(C)S(=O)(=O)c2ccc(F)cc2)s1	none
COCCN(CCOC)c1nc(C)nc2c1nc(-c1ccccc1)n2CCCN(C)C	none
CCOc1ccc(C2C(C#N)=C(N)SC(N)=C2C#N)c(OCC)c1	none
CC(=O)Nc1ccc2c(c1)nc(CCNC(=O)c1ccccc1)n2C	none
COc1ccc(Nc2c(-c3ccco3)nc3cccc(C)n23)cc1	none
O=C(Nc1ccc([N+](=O)[O-])cc1)c1cn(-c2ccccc2)nc1-c1cc2ccccc2o1	Cruzain noTriton 7.9µM
COc1ccc(-c2nc(-c3ccccc3)c(-c3cccs3)[nH]2)cc1OC	none
CC(=O)C1=NN(c2ccccc2)C2(S1)S/C(=C\c1ccccc1)C(=O)N2c1ccccc1 (centres undefined)	Cruzain noTriton 10µM
O=C(NCCc1ccc(Cl)cc1)c1ccc(CS(=O)(=O)c2ccc(Cl)cc2)o1	none
Cc1nnc(OC(C)C)c2nn(-c3ccccc3F)c(C)c12	none
COc1ccc(CNC(=O)c2ccc3c(c2)NC(=O)C(CS(=O)(=O)Cc2ccccc2Cl)N3)cc1 (centres undefined)	none
COc1ccc(-n2ncc(C(=O)N3CCN(C4CCCCC4)CC3)c2C2CCN(C(=O)OC(C)(C)C)CC2)cc1	none
COc1ccc(-n2c(C)c([N+](=O)[O-])c3ccc(O)c(CN(C)C)c32)cc1	Cruzain noTriton 25.1µM
Cc1oc(/N=C/c2c(O)ccc3ccccc23)c(C#N)c1C	Cruzain noTriton 13µM
CC(C)c1ccc(C2C(C#N)=C(N)N3C(=C2C#N)Sc2ccccc23)cc1 (centres undefined)	Cruzain noTriton 7.9µM
c1ccc2nc3ccccc3nc2c1	none
Cc1ccc(N2C(=O)CS(=O)(=O)C23C(=O)N(Cc2ccccc2C)c2ccccc23)cc1Cl (centres undefined)	Cruzain noTriton 2µM
Cc1ccc(S(=O)(=O)CCC(=O)OCC(=O)c2c[nH]c3ccccc23)cc1	Cruzain noTriton 20µM
O=C(NC(=S)Nn1cnc2c(cnn2-c2ccccc2)c1=O)c1ccc(Cl)cc1	none
Cc1ccc2nc(-c3ccc(NC(=O)c4ccco4)cc3)[nH]c2c1	Cruzain Triton 25µM
CC1(C)Cc2c(C#N)c(N3CCN(C(=O)c4ccccc4Cl)CC3)nc(-c3ccco3)c2CS1	Cruzain Triton 11µM, Cruzain noTriton inconclusive
Cc1ccc(S(=O)(=O)N2Cc3ccccc3CC2C(=O)Nc2ccc3c(c2)OCO3)cc1 (centres undefined)	Cruzain noTriton inconclusive
O=c1[nH]c(=O)n([C@@H]2O[C@H](CO)[C@@H](O)[C@H]2O)cc1F	none
C=CCn1c(COc2ccc(F)cc2)nnc1SCC(=O)N1CC(=O)Nc2ccccc21	none
COc1ccc(C(=O)n2nc(-c3ccco3)nc2NCc2cccs2)cc1OC	none
N#Cc1cccc(NC(=O)N2CCCC3(CCN(S(=O)(=O)c4ccccc4)CC3)C2)c1	none
CCOc1ccc(-c2nnc(SCC(=O)Nc3ccc(C)cc3Cl)o2)cc1	Cruzain Triton 28.2µM, Cruzain noTriton inconclusive
CCC(=O)Nc1nnc(SCC(=O)c2ccc3c(c2)Cc2ccccc2-3)s1	Cruzain noTriton 20µM
CCOC(=O)c1cnc(NCc2ccccc2OC)c2ccccc12	none
O=C(NNc1nc(-c2ccccc2)c2cc(Br)ccc2n1)c1ccc(S(=O)(=O)N2CCOCC2)cc1	none
CCOC(=O)c1sc(NC(=O)C(CC)OC(=O)C(CC(C)C)NC(=O)c2ccccc2)nc1C (centres undefined)	Cruzain Triton 10µM
O=C(C1CCC(Cn2c(=O)c3sccc3n(Cc3ccccc3)c2=O)CC1)N1CCOCC1 (centres undefined)	Cruzain noTriton inconclusive
COC(=O)CN1C(=O)CSc2ccc(S(=O)(=O)Nc3cccc(C)c3C)cc21	none
CCc1nn(CC(=O)Nc2ccc(C)c(F)c2)c(=O)c2cc3cc(C)ccc3n12	none
CCC(=O)NC(NC(=S)Nc1ccc(S(N)(=O)=O)cc1)C(Cl)(Cl)Cl (centres undefined)	none
N#C/C(=C\c1cc([N+](=O)[O-])c(N2CCCCC2)cc1N1CCCCC1)c1nn(-c2ccccc2)c(N)c1C#N	Cruzain noTriton 7.94µM
COC(=O)Cc1nnc(NC(=O)c2ccccc2)s1	none
Cc1ccc(/C=N/NC(=O)c2cccc([N+](=O)[O-])c2)o1	none
Cc1c(C)c2cc(Cl)c(O)c(CN3CCCCC3)c2oc1=O	Cruzain Triton inconclusive
O=C(COC(=O)CCOc1ccccc1)Nc1ccc(Cl)cn1	none
CCc1cc2c(=O)c(-c3cnn(-c4ccccc4)c3)c(C)oc2cc1OCC(=O)Nc1ccc(F)c(F)c1	Cruzain noTriton 25µM
O=C(Cn1c(=O)n(Cc2ccc(C(=O)NCc3ccc4c(c3)OCO4)cc2)c(=O)c2ccccc21)Nc1cccc(Cl)c1	Cruzain noTriton 3.98µM
